Data from PubChem BioAssay (NCI).
This is part of a sample that, as a whole, favours compounds with a hit. Of some 83,000 tested, about 20% had one in any assay.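 Plates (96-well) were seeded with cells, treated with compound at one concentration, and incubated for 48 hours before percent growth was determined.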 A number with no mark means an inactive call. Activity calls are given as the source filed them. The calls were made as follows: active = growth percent below 10; inactive = the rest.

tested on: ACHN renal; experiment: NCI-60 one-dose screen, 48 h (100 = growth as untreated, 0 = no growth, -100 = all killed); details: 10 µM unless noted

Compound	growth
CC(=O)[C@@H]1CC[C@]2(C(N)=O)CC[C@]3(C)[C@H](CC[C@@H]4[C@@]5(C)CCCNC(C)(C)[C@@H]5CC[C@]43C)[C@@H]12	107%
Oc1c(Cl)cc(Cl)c(Cl)c1CNCCNCc1c(O)c(Cl)cc(Cl)c1Cl	8.86% (active)
O=C1Nc2cc(Cl)ccc2/C1=C\c1c(-c2ccc(F)cc2)nc2ccccn12	41%
O=C(NO)c1ccc(-n2nc(-c3ccccc3)c3ccccc32)cc1	26.9%
O=C(CNCCN1CCOCC1)N1c2cccc3cccc(c23)N(C(=O)CNCCN2CCOCC2)C1c1cn(-c2ccccc2)nc1-c1cccc([N+](=O)[O-])c1	88.7%
O=C1c2cccc3c(-c4ccc5c(c4)ncn5C4CCCCC4)ccc(c23)C(=O)N1CCO	94.7%
CC(=O)Oc1ccc(/C=N/NC(N)=S)nc1	13.2%
NC(=S)N1N=C(c2ccccc2)CC1c1cn(-c2ccccc2)nc1-c1ccc(OCc2ccccc2)cc1 (configuration not stated)	100%
Cc1ccc(-c2nc3ccccn3c2/C=C2/C(=O)Nc3cc(Cl)ccc32)cc1	92.3%
Clc1ccc(-c2ccc(CNCC3CCNCC3)o2)c(-c2ccccc2)c1	-96.8% (active)
CC(=O)[C@H]1CCC/C=C/[C@@H]2C[C@H](O)C[C@H]2[C@H](O)/C=C/C(=O)O1	5.56% (active)
CCOC(=O)c1cc(C(=O)c2ccc(Br)cc2)n2ccc(/C=C/c3cc[n+](CC(=O)c4ccc(OC)cc4)cc3)cc12	93.6%
COc1ccc(/C=C/c2nc(Nc3ccc(S(=O)(=O)Nc4nc(C)cc(C)n4)cc3)c3ccccc3n2)cc1	57.7%
Cc1ccc(C(=O)/C(=C/c2ccc([N+](=O)[O-])cc2)SCc2ccc(Cl)cc2)cc1	91.1%
O=C1c2c(c3c4cccc(F)c4[nH]c3c3ccc4ccccc4c23)C(=O)N1O	27.8%
COc1ccc(C(=O)C2C(C#N)C(C#N)C3C=Cc4ccccc4N32)cc1 (configuration not stated)	44%
CCOC(=O)CC1CSC(N/N=C/c2ccc(-n3cccn3)cc2)=N1 (configuration not stated)	109%
CC(C)N1C(=O)/C(=C2\SC(=S)N(C(C)C)C2=O)SC1=S	100%
CC(C)(C)[Si](C)(C)OC1[C@@H](O[Si](C)(C)C(C)(C)C)[C@@H](CNC(=O)NC(=O)CCl)O[C@H]1n1cnc2c(NC(=O)Nc3ccccc3)ncnc21 (some centres not stated)	-68.6% (active)
COc1ccc(-c2nc3sccn3c2/C=C/C(=O)c2ccc3c(c2)OCO3)cc1	73.3%
O=C1c2ccccc2C(=O)c2c([N+](=O)[O-])ccc(Cl)c21	85.5%
COc1ccc(/C=C/c2nc(Nc3cccc(NC(C)=O)c3)c3ccccc3n2)cc1	78.3%
Cc1ccc(-n2nc3c(c(C#N)c2=O)CC(c2ccccc2[N+](=O)[O-])C([N+](=O)[O-])=C3O)cc1 (configuration not stated)	86.4%
COc1cc(OC)cc(C(=O)C[n+]2cccc3cc[nH]c32)c1	101%

tested on: CAKI-1 renal; experiment: as above; details: 10 µM unless noted

Compound	growth
COc1ccc(/C=C/c2nc(Nc3ccc(S(=O)(=O)Nc4cc(C)on4)cc3)c3ccccc3n2)cc1	49.4%
NS(=O)(=O)c1ccc(CCN2C(=O)c3cc(Cl)c(Cl)cc3C2=O)cc1	96.6%
C/C=C(\C)C(=O)NC1=CC[C@@]2(C)C(=CCC3C2CC[C@@]2(C)C3CC[C@@H]2C(C)N(C)C)C1=O (some centres not stated)	63.6%
O=c1c2c(c(=O)n1O)c1c3ccc[nH]c3nc1c1nc3[nH]cccc3c12	68.9%
Cc1ccc(C(=O)/C(=C\c2ccc([N+](=O)[O-])cc2)S(=O)Cc2ccc(F)cc2)cc1 (configuration not stated)	30.3%
O=C(Nc1ncc(Cc2cc(Cl)ccc2Cl)s1)c1cccs1	42.4%
O=C(C[n+]1cccc2ccccc21)c1ccc(O)c(O)c1	83.6%
OCc1cnccc1NCCCCOc1ccc(Oc2ccccc2)cc1	70.7%
Oc1cccc(CCc2ccc(Oc3cc(CCc4cccc(O)c4)cc(O)c3O)cc2)c1	52.7%
CC/C(=C\c1ccc(OC)cc1)C(=O)c1ccc(OC)cc1	69.6%
CN1C(N2CCN(S(=O)(=O)c3ccccc3)CC2)=NS(=O)(=O)c2ccccc21	104%
O=C1Nc2ccc(F)cc2/C1=C\c1c(-c2ccccc2)nc2ccccn12	34.3%
O=C(Cn1c(C(=O)c2ccccc2)nc2ccccc21)c1ccc(F)cc1	42.6%
COc1ccc(C(=O)c2nc3ccccc3n2CC(=O)c2ccc(Cl)cc2)cc1	23.7%
CC(=O)[C@@H]1CC[C@]2(C(N)=O)CC[C@]3(C)[C@H](CC[C@@H]4[C@@]5(C)CCCNC(C)(C)[C@@H]5CC[C@]43C)[C@@H]12	93.1%
Oc1c(Cl)cc(Cl)c(Cl)c1CNCCNCc1c(O)c(Cl)cc(Cl)c1Cl	9.72% (active)
O=C1Nc2cc(Cl)ccc2/C1=C\c1c(-c2ccc(F)cc2)nc2ccccn12	21.5%
O=C(NO)c1ccc(-n2nc(-c3ccccc3)c3ccccc32)cc1	45.6%
O=C(CNCCN1CCOCC1)N1c2cccc3cccc(c23)N(C(=O)CNCCN2CCOCC2)C1c1cn(-c2ccccc2)nc1-c1cccc([N+](=O)[O-])c1	66%

Compound	growth
O=C1c2cccc3c(-c4ccc5c(c4)ncn5C4CCCCC4)ccc(c23)C(=O)N1CCO	77.5%
CC(=O)Oc1ccc(/C=N/NC(N)=S)nc1	49.8%
NC(=S)N1N=C(c2ccccc2)CC1c1cn(-c2ccccc2)nc1-c1ccc(OCc2ccccc2)cc1 (configuration not stated)	92.7%
Cc1ccc(-c2nc3ccccn3c2/C=C2/C(=O)Nc3cc(Cl)ccc32)cc1	62.6%
Clc1ccc(-c2ccc(CNCC3CCNCC3)o2)c(-c2ccccc2)c1	-85.3% (active)
CC(=O)[C@H]1CCC/C=C/[C@@H]2C[C@H](O)C[C@H]2[C@H](O)/C=C/C(=O)O1	-15.7% (active)
CCOC(=O)c1cc(C(=O)c2ccc(Br)cc2)n2ccc(/C=C/c3cc[n+](CC(=O)c4ccc(OC)cc4)cc3)cc12	93.2%
COc1ccc(/C=C/c2nc(Nc3ccc(S(=O)(=O)Nc4nc(C)cc(C)n4)cc3)c3ccccc3n2)cc1	53.1%
Cc1ccc(C(=O)/C(=C/c2ccc([N+](=O)[O-])cc2)SCc2ccc(Cl)cc2)cc1	74.8%
O=C1c2c(c3c4cccc(F)c4[nH]c3c3ccc4ccccc4c23)C(=O)N1O	29.4%
COc1ccc(C(=O)C2C(C#N)C(C#N)C3C=Cc4ccccc4N32)cc1 (configuration not stated)	27.4%
CCOC(=O)CC1CSC(N/N=C/c2ccc(-n3cccn3)cc2)=N1 (configuration not stated)	102%
CC(C)N1C(=O)/C(=C2\SC(=S)N(C(C)C)C2=O)SC1=S	93.7%
CC(C)(C)[Si](C)(C)OC1[C@@H](O[Si](C)(C)C(C)(C)C)[C@@H](CNC(=O)NC(=O)CCl)O[C@H]1n1cnc2c(NC(=O)Nc3ccccc3)ncnc21 (some centres not stated)	37.9%
COc1ccc(-c2nc3sccn3c2/C=C/C(=O)c2ccc3c(c2)OCO3)cc1	78.3%
O=C1c2ccccc2C(=O)c2c([N+](=O)[O-])ccc(Cl)c21	39.4%
COc1ccc(/C=C/c2nc(Nc3cccc(NC(C)=O)c3)c3ccccc3n2)cc1	67.4%
Cc1ccc(-n2nc3c(c(C#N)c2=O)CC(c2ccccc2[N+](=O)[O-])C([N+](=O)[O-])=C3O)cc1 (configuration not stated)	77.4%
COc1cc(OC)cc(C(=O)C[n+]2cccc3cc[nH]c32)c1	89%
